This test concerns VDR:RXRa (NR concentration 270 nM, RXRa partner concentration 90 nM). The experiment in a line: PBM binding z-score (relative to random genomic background probes); higher = stronger binding; sequences stand for … in GC…GCGATTGACAGCGTAGAATGAAGG
How it is done: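 Protein-binding microarray (Agilent 4x180K custom design, double-stranded 60-nt probes: 5' GC cap, 34-nt variable region, 24-nt constant primer region; full probe sequence given). Purified or IVT nuclear receptor:RXRα heterodimers (3:1 NR:RXRα, mostly 270:90 nM) or homodimers were incubated for 1 h in PBS with 2% milk and no ligand, then detected with Alexa488 antibodies. Fluorescence from o1-orientation probes (~5 replicates averaged) was converted to z-scores against 500 random hg19 background probes. Variable regions are seed direct-repeat (DR0–DR5) sites, all their single-nucleotide variants and half-site ablations.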
For CCGACTGGGGCAAGGTTACCCTAACGCACAGCCA, the PBM binding z-score was determined as 0.016.

In the case of AGCACGAGGGCAATGAGTTGATAGCACGGGTGGC, the PBM binding z-score came to 5.06.

For the sequence ATCTCTAGGTAAGAATCAGTTCAGTGAAGAACGC, the PBM binding z-score was found to be 0.845.

With ATTTACGGGTCAACGAGGTTATAGCACGCGTATA, the PBM binding z-score worked out at 8.05.

As for AGTCAAAGTTCAGGACGAAGTAACGTAAAGCACG, the PBM binding z-score amounted to 2.

Take CCGACTGGGGCATAAGGTTCCCATAAGCCAGCCC: the PBM binding z-score was -0.0761.

In turn, GCGACTGGGGAAAAGCAGGTTACCATAAGGTTGG registered a PBM binding z-score of -0.273.

Sequence CAAATTAGGTCAAGGTCAAAGTCGGTTTGTGCCA gave a PBM binding z-score of 5.33.

As to TAGCCTAGGTCATGGGCCAGTAGACCACGCGAAC, the PBM binding z-score turned out to be 1.85.

With CCTTACGGTTCAAGGTTATAGCACGGGTGGTACG, the PBM binding z-score stood at 2.72.

In turn, TCTTCTAGATCAGCAGGTTAAGAAAGCTGGCCAA yielded a PBM binding z-score of 0.175.

As to CCTAGCAGGCCAGGGTCACTTAAGCATTTCGCTT, the PBM binding z-score came to 2.3.

On to CCTCCGAGGACAGAAGGTCAGAGCTGTCCGCTTT, for which the PBM binding z-score amounted to 1.36.

Consider TTATATAGGTAAACAGGTGAAAGTCCGTAAGTTA, for which the PBM binding z-score was 0.869.

In the case of GCTGTTAGGTCAGGTTGGTCAGCTAACGGGTACG, the PBM binding z-score worked out at 0.95.

Consider CTCGAAAGGTCGGTTGAGGTGAGAATACGGATAA, for which the PBM binding z-score came to 2.26.

ATATGTAGGTTATAGGGTCATTCAGTTTGCGCAT gave a PBM binding z-score of 5.98.

For CCTACTGGGCCATCAGATCATTGATATCAACGTT, the PBM binding z-score was -0.181.

TAGCCTAGGTCAGATGGGGCCAGTATACGCTATA returned a PBM binding z-score of 2.69.

As to ACTCAAAGTTCAGGACGAGGTAACGTAAAGCACG, the PBM binding z-score came to 3.22.

Take AGAACGAGGGCAGGCTGAGTTGATAGCAGAGTAG: the PBM binding z-score came out at 0.431.

In turn, CCGACTGAGGCAAGGTTACCATAACGCACAGCCA showed a PBM binding z-score of 0.0737.

AGTATGAGGTTACCAAAGATCAGGGAAACGCTTG showed a PBM binding z-score of 1.41.

Take GATATAGGGTCAAGGCCAGAGTACGCGTATTGAT: the PBM binding z-score came to 4.5.

GCTGCTAGGTCAACAGATGGTCAGCTAAAGCTCG showed a PBM binding z-score of 1.11.

On to ATCGAAAGGTCGAGGTGAGTTTAGAGAAAGGGAA, for which the PBM binding z-score was found to be 4.92.

ATCGAAAGGTAGAGGTGAGTATAGAGAAAGGGAA came in with a PBM binding z-score of 0.0851.

As for AGAATGAGGTAATACGTAGATCAGGGAAGAAAGT, the PBM binding z-score is -0.148.

In turn, ATACCAAGGTGATCGTGAGGTCGGTGATACTAAC registered a PBM binding z-score of 0.863.

Take CCTTACCGGTCACTGACAGGTTATAGCATTTGGA: the PBM binding z-score is 0.869.

As for CCGACTGAGGCAAAGGTTACCATACTCAGTACGA, the PBM binding z-score came out at 1.07.

Take GGAACGAGGGCAAGTTGATAGAAGAGTTTGATGG: the PBM binding z-score came out at 0.975.

Regarding CCGACAGGGGCATAAGGTTACCATAAGCCAGCCC, the PBM binding z-score is 1.1.

In turn, TCTTGTAGATCAACAGGTGGTTAAGAAAGATCGA displayed a PBM binding z-score of 0.266.

The sequence AGAATGAGGTTAAGATCAGTGAAACAGAATACAT showed a PBM binding z-score of 1.47.

Turning to CCTGCTAGGTCCATGGTCAGCTAAAGCAGCTCGC, the PBM binding z-score was -0.591.

Regarding AAAACGAGGGCAATGAGTTGATAGCACGGGTGGC, the PBM binding z-score was determined as 5.46.

AGTCAAAGTTCATCTAGGTAACGTAGGATATGCT registered a PBM binding z-score of 5.09.

The sequence CCTGCTAGGTCAACGGTCAGCTAAAGCAGCTCGC yielded a PBM binding z-score of 1.58.

For AGAACGACGGCACGCTGAGTTGATAGCAGAGTAG, the PBM binding z-score is -0.301.

Values taken from the supplement of paper PMC6555819.
